Data: PubChem BioAssay AID1159580 (chemical genetic matrix, 2015)
The whole screen tested about 5,500 compounds, of which about 2,000 (36%) were called active. Not shown: some 18% with an inconclusive outcome. No stated cut-off is given here; in the data, active means normalized growth mostly below about 0.91 (no sharp cut-off); inconclusive means no clear call, values can overlap the other calls; inactive means mostly above about 0.92. The list shows a part of the results.

Assay: chemical genetic growth profiling, strain panel (AID 1159580);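 further: tested at 20 µM; growth read once vehicle control cultures reached saturation at 30 °C; 1 = growth at the plate median or of vehicle wells; lower values mean less growth of the strain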
Details: growth OD
[1] = S. cerevisiae deletion strains, locus YHR030C, strain SLT2, active compounds read low
[2] = S. cerevisiae deletion strains, locus YHR079C, strain IRE1, active compounds read low
[3] = S. cerevisiae deletion strains, locus YJL095W, strain BCK1, active compounds read low
[4] = S. cerevisiae deletion strains, locus YJR066W, strain TOR1, active compounds read low
[5] = S. cerevisiae deletion strains, locus YLR113W, strain HOG1, active compounds read low
[6] = S. cerevisiae deletion strains, locus YNL183C, strain NPR1, active compounds read low
[7] = S. cerevisiae deletion strains, locus YOR231W, strain MKK1, active compounds read low
[8] = S. cerevisiae deletion strains, locus YPL256C, strain CLN2, active compounds read low
[9] = S. cerevisiae deletion strains, locus YDL101C, strain DUN1, active compounds read low

Measured: normalized growth

CC(N)C12CC3CC(CC(C3)C1)C2 (stereo not given)
inactive: [1] 0.992 | [2] 0.977 | [3] 0.989 | [4] 0.935 | [5] 1.02 | [6] 0.944 | [7] 1.01 | [8] 0.979

CCOC(=O)N/N=C\c1ccccc1OCC
inactive: S. cerevisiae deletion strains, locus YAL013W, strain DEP1, active compounds read low 1.02 | S. cerevisiae deletion strains, locus YBR229C, strain ROT2, active compounds read low 0.998 | S. cerevisiae deletion strains, locus YCL061C, strain MRC1, active compounds read low 1.02 | [9] 1.01 | S. cerevisiae deletion strains, locus YDL134C, strain PPH21, active compounds read low 1.02 | S. cerevisiae deletion strains, locus YDR150W, strain NUM1, active compounds read low 0.923 | S. cerevisiae deletion strains, locus YEL061C, strain CIN8, active compounds read low 1.02 | S. cerevisiae deletion strains, locus YGR078C, strain PAC10, active compounds read low 1 | S. cerevisiae deletion strains, locus YGR229C, strain SMI1, active compounds read low 1.01 | [1] 1.02 | S. cerevisiae deletion strains, locus YHR087W, strain rtc3, active compounds read low 0.992 | S. cerevisiae deletion strains, locus YJR043C, strain POL32, active compounds read low 1.02 | S. cerevisiae deletion strains, locus YJR075W, strain HOC1, active compounds read low 0.985 | S. cerevisiae deletion strains, locus YKL190W, strain CNB1, active compounds read low 1 | S. cerevisiae deletion strains, locus YLR039C, strain RIC1, active compounds read low 0.931 | S. cerevisiae deletion strains, locus YLR058C, strain SHM2 (second series), active compounds read low 0.995 | S. cerevisiae deletion strains, locus YLR085C, strain ARP6, active compounds read low 1.04 | S. cerevisiae deletion strains, locus YLR262C, strain YPT6, active compounds read low 0.917 | S. cerevisiae deletion strains, locus YML094W, strain GIM5, active compounds read low 1.02 | S. cerevisiae deletion strains, locus YMR219W, strain ESC1, active compounds read low 0.997 | S. cerevisiae deletion strains, locus YMR263W, strain SAP30, active compounds read low 1.03 | S. cerevisiae deletion strains, locus YNL128W, strain TEP1, active compounds read low 1.01 | S. cerevisiae deletion strains, locus YNL153C, strain GIM3, active compounds read low 1.02 | S. cerevisiae deletion strains, locus YNL298W, strain CLA4 (second series), active compounds read low 1.03 | S. cerevisiae deletion strains, locus YNL322C, strain KRE1, active compounds read low 1 | S. cerevisiae deletion strains, locus YNR030W, strain Alg12, active compounds read low 1.02 | S. cerevisiae deletion strains, locus YOL006C, strain TOP1, active compounds read low 1.06 | S. cerevisiae deletion strains, locus YPL055C, strain LGE1, active compounds read low 0.98 | S. cerevisiae deletion strains, locus YPL241C, strain CIN2, active compounds read low 1.02 | S. cerevisiae deletion strains, locus YPR135W, strain CTF4, active compounds read low 1.03 | S. cerevisiae strains, strain wild type, active compounds read low 1.01

COCCCNC(=S)N/N=C\c1cc(Br)ccc1O
inactive: S. cerevisiae deletion strains, locus YAR019C, strain CDC15, active compounds read low 0.967 | S. cerevisiae deletion strains, locus YBL105C, strain PKC1, active compounds read low 0.971 | S. cerevisiae deletion strains, locus YBR135W, strain CKS1, active compounds read low 0.962 | S. cerevisiae deletion strains, locus YBR136W, strain MEC1, active compounds read low 0.967 | S. cerevisiae deletion strains, locus YBR160W, strain CDC28, active compounds read low 0.961 | S. cerevisiae deletion strains, locus YDL017W, strain CDC7, active compounds read low 0.966 | S. cerevisiae deletion strains, locus YDL028C, strain MPS1, active compounds read low 0.963 | [9] 0.975 | S. cerevisiae deletion strains, locus YDL108W, strain KIN28, active compounds read low 0.97 | S. cerevisiae deletion strains, locus YDL132W, strain cdc53, active compounds read low 0.963 | S. cerevisiae deletion strains, locus YDL214C, strain PRR2, active compounds read low 0.977 | S. cerevisiae deletion strains, locus YDR052C, strain DBF4, active compounds read low 0.973 | S. cerevisiae deletion strains, locus YDR054C, strain cdc34, active compounds read low 0.956 | S. cerevisiae deletion strains, locus YDR226W, strain ADK1, active compounds read low 0.96 | S. cerevisiae deletion strains, locus YDR477W, strain SNF1, active compounds read low 0.954 | S. cerevisiae deletion strains, locus YER123W, strain YCK3, active compounds read low 0.989 | S. cerevisiae deletion strains, locus YER133W, strain GLC7, active compounds read low 0.95 | S. cerevisiae deletion strains, locus YFL009W, strain cdc4, active compounds read low 0.96 | S. cerevisiae deletion strains, locus YFL029C, strain CAK1, active compounds read low 0.963 | S. cerevisiae deletion strains, locus YFR003C, strain YPI1, active compounds read low 0.966 | S. cerevisiae deletion strains, locus YFR019W, strain FAB1, active compounds read low 0.983 | S. cerevisiae deletion strains, locus YFR028C, strain CDC14, active compounds read low 0.972 | S. cerevisiae deletion strains, locus YGR040W, strain KSS1, active compounds read low 0.957 | S. cerevisiae deletion strains, locus YGR052W, strain FMP48, active compounds read low 1 | S. cerevisiae deletion strains, locus YGR092W, strain DBF2, active compounds read low 0.915 | [1] 0.898 | [2] 0.967 | S. cerevisiae deletion strains, locus YHR082C, strain KSP1, active compounds read low 1.03 | S. cerevisiae deletion strains, locus YHR205W, strain SCH9, active compounds read low 0.943 | S. cerevisiae deletion strains, locus YIL147C, strain SLN1, active compounds read low 0.957 | [3] 0.992 | S. cerevisiae deletion strains, locus YJL128C, strain PBS2, active compounds read low 0.936 | S. cerevisiae deletion strains, locus YJL157C, strain FAR1, active compounds read low 0.965 | S. cerevisiae deletion strains, locus YJR016C, strain ILV3, active compounds read low 0.966 | S. cerevisiae deletion strains, locus YJR066W, strain TOR1 (second series), active compounds read low 0.983 | [4] 1.02 | S. cerevisiae deletion strains, locus YKL048C, strain ELM1, active compounds read low 0.98 | S. cerevisiae deletion strains, locus YKL067W, strain YNK1, active compounds read low 0.984 | S. cerevisiae deletion strains, locus YKL101W, strain HSL1, active compounds read low 0.975 | S. cerevisiae deletion strains, locus YKL193C, strain SDS22, active compounds read low 0.954 | S. cerevisiae deletion strains, locus YKL203C, strain TOR2, active compounds read low 1.02 | [5] 0.985 | S. cerevisiae deletion strains, locus YLR133W, strain CKI1, active compounds read low 0.967 | S. cerevisiae deletion strains, locus YLR403W, strain SFP1, active compounds read low 0.91 | S. cerevisiae deletion strains, locus YML070W, strain DAK1, active compounds read low 0.982 | S. cerevisiae deletion strains, locus YMR001C, strain CDC5, active compounds read low 0.965 | S. cerevisiae deletion strains, locus YMR205C, strain PFK2 (second series), active compounds read low 0.973 | S. cerevisiae deletion strains, locus YMR277W, strain FCP1, active compounds read low 0.961 | S. cerevisiae deletion strains, locus YNL006W, strain LST8, active compounds read low 0.965 | S. cerevisiae deletion strains, locus YNL020C, strain ARK1, active compounds read low 0.975 | S. cerevisiae deletion strains, locus YNL161W, strain CBK1, active compounds read low 0.962 | [6] 1.09 | S. cerevisiae deletion strains, locus YNL207W, strain RIO2, active compounds read low 0.967 | S. cerevisiae deletion strains, locus YNL222W, strain SSU72, active compounds read low 0.966 | S. cerevisiae deletion strains, locus YNL307C, strain MCK1 (second series), active compounds read low 0.97 | S. cerevisiae deletion strains, locus YOL078W, strain AVO1, active compounds read low 0.964 | S. cerevisiae deletion strains, locus YOL136C, strain PFK27, active compounds read low 0.982 | S. cerevisiae deletion strains, locus YOR061W, strain CKA2, active compounds read low 0.974 | S. cerevisiae deletion strains, locus YOR119C, strain RIO1, active compounds read low 1.03 | [7] 0.997 | S. cerevisiae deletion strains, locus YOR329C, strain SCD5, active compounds read low 0.966 | S. cerevisiae deletion strains, locus YPL031C, strain PHO85, active compounds read low 0.938 | S. cerevisiae deletion strains, locus YPL153C, strain RAD53, active compounds read low 0.951 | S. cerevisiae deletion strains, locus YPL204W, strain HRR25, active compounds read low 0.937 | S. cerevisiae deletion strains, locus YPL209C, strain IPL1, active compounds read low 0.965 | [8] 0.903 | S. cerevisiae deletion strains, locus YPR025C, strain CCL1, active compounds read low 0.962 | S. cerevisiae deletion strains, locus YPR106W, strain ISR1, active compounds read low 0.971 | S. cerevisiae deletion strains, locus YPR111W, strain DBF20, active compounds read low 0.967 | S. cerevisiae deletion strains, strain NNK1, active compounds read low 0.982 | S. cerevisiae deletion strains, strain TSCII, active compounds read low 0.964
